This note sets out measurements from PubChem BioAssay.

The structures appear in SMILES notation. For some of these results: Measured potencies and affinities stand elsewhere. Calls of active or inactive are those of the source.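 Rule for the calls, unless noted: active = primary screen hit whose fluorescence ratio, in both repeats, exceeds the weak agonist control mean by 3 SD; inactive = the rest.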

Assay [1] relates to TRPC4 beta (transient receptor potential cation channel C4), mouse. The assay can be described thus: TRPC4 cation channel opening, retest – cell-based, Fluo4 calcium, HEK293 TRPC4beta/mu-opioid, duplicates, 10 µM, confirmation (AID 2426;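 active = fluorescence ratio normalized to control raised more than 50% in primary screen plus both repeat runs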). Particulars: Fluo4 calcium fluorescence, at 10 µM; hits give high values.
Assay [2] has as its system transient receptor potential cation channel C4 beta (TRPC4), mouse. The assay can be described thus: TRPC4 cation channel opening, second retest – cell-based, second round, Fluo4, HEK293 TRPC4beta/mu-opioid, 1 µM, confirmation (AID 2461;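 active = primary screen active and over 50% activation in each of two duplicate runs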). Particulars: Fluo4 calcium fluorescence, at 1 µM; hits give high values.
For assay [3], the system named is TRPC4 (transient receptor potential cation channel C4 beta), mouse. The assay can be described thus: potentiation of DAMGO EC20 TRPC4 response – cell-based, second round, Fluo-4, HEK293 TRPC4beta/mu-opioid, 1 µM, confirmation (AID 2554). Particulars: DAMGO EC20, Fluo-4 calcium flux, at 1 µM; hits give high values.
Assay [4] relates to TRPC4 beta (transient receptor potential cation channel C4), mouse. The assay can be described thus: potentiation of DAMGO EC20 TRPC4 response – cell-based, Fluo-4, HEK293 TRPC4beta/mu-opioid, confirmation (AID 2555;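 active = primary screen hit whose calcium fluorescence ratio, in both repeats, exceeds the weak agonist control mean by 3 SD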). Particulars: DAMGO EC20, Fluo-4 calcium flux, at 10 µM; hits give high values.
Assay [5] concerns the target Short transient receptor potential channel 4 (Mus musculus) (UniProt Q9QUQ5). The assay can be described thus: blockers of DAMGO-evoked TRPC4 calcium flux – cell-based, Fluo4, HEK293 TRPC4beta/mu-opioid, confirmation (AID 2636;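 active = calcium signal cut by more than 3 SD below the full-agonist control yet still positive, in both repeats and the earlier primary screen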). Particulars: at 10 µM; hits give high values.
For assay [6] the target is unchanged. The assay can be described thus: blockers of DAMGO-evoked TRPC4 calcium flux – cell-based, second round, Fluo4, HEK293 TRPC4beta/mu-opioid, 1 µM, confirmation (AID 2637;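 active = calcium signal ratio cut to more than 3 SD under the fully stimulated control mean yet still positive, in both repeats and the primary screen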). The note with it: at 1 µM; hits give high values.
Assay [7] has the same target. The assay can be described thus: calcium entry via TRPC4 opening agents – cell-based, HEK293 TRPC4/mu-opioid, Fluo-4 calcium, dose response (AID 434937;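 active = primary screen activator hit with a dose response curve and TRPC4 channel activation at any tested dose; inactive = no activation, no dose response, or not a primary hit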).
For assay [8] the target is unchanged. The assay can be described thus: potentiation of DAMGO-evoked TRPC4 calcium signal – cell-based, HEK293 TRPC4/mu-opioid, Fluo-4 calcium, EC20 DAMGO, dose response (AID 434941;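 active = earlier screen potentiator hit that boosts the TRPC4 ion channel at some dose, with a dose response; inactive = no potentiation, no dose response, or not a prior hit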;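 note: calcium entry triggered by an EC20 dose of DAMGO at the co-expressed mu-opioid receptor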).
For assay [9] the target is unchanged. The assay can be described thus: block of DAMGO-driven TRPC4 calcium entry – cell-based, HEK293 TRPC4/mu-opioid, Fluo-4 calcium, dose response (AID 434942;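 active = primary screen inhibitor hit that blocks the TRPC4 channel at some tested dose, yielding a dose curve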).
Assay [10] deals with Short transient receptor potential channel 6 (Mus musculus) (UniProt Q61143). The assay can be described thus: TRPC6 blockade by TRPC4 inhibitor hits – cell-based, HEK293, membrane potential dye, duplicate, selectivity assay for TRPC4 inhibitor project, confirmation (AID 434948;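 active = active in primary screen and both duplicates, each dropping signal beyond three positive-control SD with fluorescence still positive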). Particulars: HEK293 TRPC6, membrane potential dye fluorescence, at 10 µM, stimulated with maximal-effect acetylcholine; hits give high values.

Assay [11] shares this target. The assay can be described thus: TRPC6 opening by TRPC4 activator hits – cell-based, HEK293, membrane potential dye, duplicate, selectivity assay for TRPC4 activator project, confirmation (AID 434950;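 active = membrane potential signal rise above negative control mean plus 3 SD in both duplicates, also active in the earlier TRPC4 screen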;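 for activation: 0% = buffer only wells and 100% = acetylcholine maximal-effect wells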). The note with it: HEK293 TRPC6, membrane potential fluorescence, at 10 µM; activation: hits give high values; outcome: activation.
The target is the same in assay [12]. The assay can be described thus: positive modulators of mouse TRPC6 channel – HEK293 cells, membrane potential dye, duplicate, selectivity assay for TRPC4 potentiator project, confirmation (AID 434952;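 active = compound raising the membrane signal above positive-control mean plus 3 SD in both repeats, and a primary screen hit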). The note with it: HEK293 TRPC6, membrane potential dye fluorescence, at 10 µM, maximal acetylcholine added after compound; hits give high values.
Assay [13] deals with Short transient receptor potential channel 4 (Mus musculus) (UniProt Q9QUQ5). The assay can be described thus: calcium flux activators in TRPC4/5HT1a cells, counter-screen for TRPC4 activator project, cell-based, second counter screen, HEK293 TRPC4/5HT1a, Fluo-4 (AID 434977;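 active = calcium signal rise above buffer-control mean plus 5 SD in both duplicates, and also a hit in the primary screen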). Particulars: Fluo-4 calcium flux, at 10 µM; hits give high values.
Assay [14] in a line: serotonin-gated TRPC4 signal block – cell-based, second counter screen, HEK293 TRPC4/5HT1a, Fluo-4, counter-screen for TRPC4 inhibitor project, confirmation (AID 434978;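 active = primary screen active whose calcium signal fell more than 3 SD beyond the full-serotonin control mean in both duplicate plates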;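 note: serotonin given first at submaximal then at maximal dose after compound preincubation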). Particulars: Fluo-4 calcium flux, at 10 µM, serotonin added to trigger calcium flux; hits give high values.
The test system of assay [15] is TRPC4 (mouse), co-expressed with 5HT1a in HEK293. The assay can be described thus: enhancement of serotonin-evoked TRPC4 response – cell-based, second counter screen, HEK293 TRPC4/5HT1a, Fluo-4, counter-screen for TRPC4 potentiator project, confirmation (AID 434979;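 active = signal rise over 3 SD above mean of control wells given weak agonist, in both repeats and first screen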). The note with it: Fluo-4 calcium flux, at 10 µM, serotonin added at its EC20 dose; hits give high values.

The nature of assay [16]: nonspecific calcium rise without TRPC4 – cell-based, HEK293 mu-opioid receptor line, counter-screen for TRPC4 activator project, confirmation (AID 449723;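 active = hit in primary screen, with calcium signal over 5 SD above buffer well mean in both duplicates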;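 note: counter screen cells carry the mu-opioid receptor alone and lack TRPC4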). The note with it: HEK293 mu-opioid cells, Fluo-4 calcium fluorescence, at 10 µM; hits give high values.
A short description of assay [17]: nonspecific potentiation of DAMGO calcium response – cell-based, HEK293 mu-opioid receptor line, counter-screen for TRPC4 allosteric potentiator project, confirmation (AID 449724;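 active = calcium signal rise more than 3 SD above the low-dose agonist control mean, in both duplicate plates and the primary screen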;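 note: HEK293 cells carrying mu-opioid receptor only with no TRPC4 channel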). The note with it: HEK293 mu-opioid receptor cells, Fluo-4 calcium flux, at 10 µM, compound added before EC20 DAMGO stimulus; hits give high values.

Sequence of Short transient receptor potential channel 4 (Mus musculus) (Q9QUQ5 whole entry, looked up): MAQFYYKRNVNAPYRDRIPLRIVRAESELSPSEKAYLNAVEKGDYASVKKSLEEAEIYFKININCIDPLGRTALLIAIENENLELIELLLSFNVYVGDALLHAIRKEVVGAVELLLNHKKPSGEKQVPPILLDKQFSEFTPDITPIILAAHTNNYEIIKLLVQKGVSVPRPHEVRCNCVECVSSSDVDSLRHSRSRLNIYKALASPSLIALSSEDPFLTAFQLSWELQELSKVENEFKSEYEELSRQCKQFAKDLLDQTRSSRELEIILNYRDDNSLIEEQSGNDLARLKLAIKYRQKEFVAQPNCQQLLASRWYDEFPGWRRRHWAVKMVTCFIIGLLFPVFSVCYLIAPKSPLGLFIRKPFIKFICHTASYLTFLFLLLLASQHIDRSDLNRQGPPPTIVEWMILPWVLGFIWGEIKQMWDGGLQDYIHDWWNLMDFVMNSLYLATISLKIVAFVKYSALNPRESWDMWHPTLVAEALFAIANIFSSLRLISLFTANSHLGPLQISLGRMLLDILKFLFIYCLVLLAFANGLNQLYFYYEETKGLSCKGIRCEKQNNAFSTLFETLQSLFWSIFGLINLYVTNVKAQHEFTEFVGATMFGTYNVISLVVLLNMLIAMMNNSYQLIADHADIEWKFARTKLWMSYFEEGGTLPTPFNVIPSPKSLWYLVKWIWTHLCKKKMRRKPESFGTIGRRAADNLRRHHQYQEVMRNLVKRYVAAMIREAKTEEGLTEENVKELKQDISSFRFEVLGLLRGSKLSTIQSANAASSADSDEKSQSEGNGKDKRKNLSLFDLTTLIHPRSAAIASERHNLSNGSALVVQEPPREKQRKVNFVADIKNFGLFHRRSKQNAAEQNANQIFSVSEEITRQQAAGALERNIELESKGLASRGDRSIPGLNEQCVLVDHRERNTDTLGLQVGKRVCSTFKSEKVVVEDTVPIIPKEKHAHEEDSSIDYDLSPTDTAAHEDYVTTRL
Sequence of Short transient receptor potential channel 6 (Mus musculus) (Q61143 whole entry, looked up): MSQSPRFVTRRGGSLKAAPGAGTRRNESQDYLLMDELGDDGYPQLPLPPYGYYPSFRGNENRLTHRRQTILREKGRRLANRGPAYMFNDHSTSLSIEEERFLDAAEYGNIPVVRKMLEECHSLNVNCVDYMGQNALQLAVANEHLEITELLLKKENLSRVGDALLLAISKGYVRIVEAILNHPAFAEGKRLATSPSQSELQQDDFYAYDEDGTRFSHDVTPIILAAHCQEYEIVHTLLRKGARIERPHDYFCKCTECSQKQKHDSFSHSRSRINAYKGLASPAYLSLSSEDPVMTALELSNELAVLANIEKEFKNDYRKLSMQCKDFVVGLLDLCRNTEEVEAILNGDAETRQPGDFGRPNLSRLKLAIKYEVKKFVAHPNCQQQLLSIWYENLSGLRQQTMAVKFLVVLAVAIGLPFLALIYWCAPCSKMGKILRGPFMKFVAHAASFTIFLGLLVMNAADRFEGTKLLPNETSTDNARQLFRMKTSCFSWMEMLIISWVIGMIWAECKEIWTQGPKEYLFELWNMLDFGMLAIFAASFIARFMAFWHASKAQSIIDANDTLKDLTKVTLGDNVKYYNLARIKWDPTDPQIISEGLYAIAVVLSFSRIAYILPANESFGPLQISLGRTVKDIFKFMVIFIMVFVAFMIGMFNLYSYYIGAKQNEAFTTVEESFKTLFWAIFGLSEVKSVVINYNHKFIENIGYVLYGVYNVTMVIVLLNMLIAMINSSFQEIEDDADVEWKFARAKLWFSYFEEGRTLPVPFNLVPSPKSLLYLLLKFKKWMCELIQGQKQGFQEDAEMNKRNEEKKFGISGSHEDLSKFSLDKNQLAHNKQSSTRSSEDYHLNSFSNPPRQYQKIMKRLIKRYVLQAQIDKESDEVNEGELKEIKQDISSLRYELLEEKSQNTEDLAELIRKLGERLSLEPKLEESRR

Take `COc1cccc(Oc2cncnc2-c2ccc(OC)cc2O)c1`: the outcome in [1], in [2], in assay [3], in assay [4], in [5] and in assay [6] was inactive. For the same compound, the outcome in assay [7], in [8], in [9], in assay [10], in assay [11] and in assay [12] was inactive. Moreover, the outcome in assay [13], in [14], in assay [15], in [16] and in assay [17] was inactive.
With `COc1ccc(N(C(=O)c2snc(C(N)=O)c2N)C(C(=O)NC2CCCCC2)c2ccc(C)o2)c(OC)c1` (stereo unspecified), the outcome in assay [1], in assay [2], in assay [3], in assay [4], in assay [5] and in assay [6] was inactive. The result in assay [7], in assay [8], in [9], in assay [10], in [11] and in assay [12] was inactive. The result in assay [13], in assay [14], in [15], in assay [16] and in [17] was inactive.
Turning to `O=C(Nc1cccc(C(F)(F)F)c1)c1cccc(NS(=O)(=O)c2ccc(O)c(C(=O)O)c2)c1`, the outcome in [1], in [2], in assay [3], in assay [4], in assay [5] and in assay [6] was inactive. The outcome in [7], in assay [8], in [9], in [10], in [11] and in [12] was inactive. In addition, the result in assay [13], in assay [14], in assay [15], in assay [16] and in [17] was inactive.
`CC(C)c1ccc2c(c1)C1Cc3ccccc3C1N2` (stereo unspecified): the outcome in [1], in assay [2], in assay [3], in [4], in assay [5] and in assay [6] was inactive. Further, the result in [7], in assay [8], in assay [9], in assay [10], in assay [11] and in [12] was inactive. Besides, the outcome in assay [13], in assay [14], in [15], in [16] and in assay [17] was inactive.
Take `CCn1c(=O)c2cc(C(=O)N(C)c3cc(C)ccc3OC)sc2c2ccccc21`: the result in assay [1], in assay [2], in assay [3], in [4], in [6] and in assay [7] was inactive. Besides, the result in assay [8], in assay [9], in [10], in [11], in assay [12] and in assay [13] was inactive. Moreover, the result in assay [14], in [15], in assay [16] and in assay [17] was inactive. The inhibition in [5] was 74% (active).
With `Cc1ccc(C2(CCNC(C)c3cccs3)CCOC(C(C)C)C2)cc1` (stereo unspecified), the outcome in [1], in [2], in assay [3], in [4], in assay [5] and in assay [6] was inactive. In addition, the outcome in assay [7], in assay [8], in [9], in assay [10], in assay [12] and in assay [13] was inactive. In addition, the outcome in [14], in [15], in [16] and in assay [17] was inactive. Further, the activation in assay [11] is 69% (active).
`Cc1cc(C)nc(Nc2nc(=O)c3ccccc3s2)n1`: the outcome in assay [1], in assay [2], in assay [5], in assay [6], in assay [7] and in [8] was inactive. The result in assay [9], in assay [10], in assay [11], in assay [12], in assay [13] and in [14] was inactive. Besides, the result in assay [16] and in assay [17] was inactive. Moreover, the potentiation in assay [3] is 10% (active); in assay [4], 82% (active); in assay [15] it was 81.3% (active).
Regarding `O=C(CNc1ccc(Br)cc1)c1ccc(O)cc1`, the outcome in assay [1], in assay [2], in assay [3], in assay [4], in assay [6] and in assay [7] was inactive. The result in assay [8], in assay [9], in assay [11], in assay [12], in assay [13] and in assay [14] was inactive. Further, the result in assay [15], in assay [16] and in assay [17] was inactive. Further, the inhibition in [5] was 82% (active); in [10] it was 60.5% (active).
